Bioassay records from PubChem.
MsrA act – activates bovine MsrA enzyme | AID 602163 | actives 0.3% (n = 360,000) | purified bovine MsrA, absorbance read-out | activation, % at 10.6 µM; in the data active means activation above about 7.5%;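 further: 0% = vehicle and 100% = reference activator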
PLCb3 inh – inhibitors of human phospholipase C beta3; inhibition, % at 12.2 µM; actives 0.18% (n = 370,000); Purified PLC-beta3, fluorogenic substrate, fluorescence; Q01970; in the data active means inhibition above about 11%;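 further: 0% = median of compound wells on plate and 100% = full blocker control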
MsrA inh – inhibitors of bovine MsrA. purified bovine MsrA, absorbance read-out. inhibition, % at 15.5 µM. actives 0.75% (n = 360,000). AID 651718; in the data active means inhibition above about 4.5%;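 further: 0% = vehicle wells with enzyme and 100% = reference inhibitor wells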
PLC-gamma1 inh – blocks human PLC-gamma1 enzyme activity | P19174 | purified PLC-gamma1, fluorogenic substrate, fluorescence | actives 0.84% (n = 370,000) | inhibition, % at 12.2 µM; in the data active means inhibition above about 9.5%
MsrA activ conf – confirmation of bovine methionine sulfoxide reductase A activators; actives 12% (n = 1,000); purified bovine MsrA, absorbance read-out; shares compounds with MsrA act; activation, % at 10.6 µM; in the data active means activation above about 4%;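 further: enzyme coupled to thioredoxin and thioredoxin reductase with NADPH; 0% = vehicle wells and 100% = reference activator wells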
An asterisk follows results filed as active. Only some compounds are listed: those with a hit (about 1.9% of all), similar ones and a draw of the others.

Results for C[C@H](CO)N1C[C@H](C)[C@@H](CN(C)C(=O)Cc2cccnc2)Oc2ncc(C#CCc3ccccc3)cc2C1=O ?
PLCb3 inh: -15; MsrA inh: 0; PLC-gamma1 inh: -11

What do the screens show for `Cc1cc(C(=O)COC(=O)c2ccc3c(c2)OCO3)c(C)n1Cc1cccs1`?
MsrA act: -1; PLCb3 inh: 4; MsrA inh: 2; PLC-gamma1 inh: 10*

What do the screens show for `O=C(COc1ccccc1Cl)c1ccc2c(c1)CCCC2`?
MsrA act: 8.3*; PLCb3 inh: -1; MsrA inh: -1; PLC-gamma1 inh: -2; MsrA activ conf: -3

Results for COc1ccccc1CN1CC(C(=O)N(C)CCc2ccccn2)CCC1=O (stereo unspecified) ?
MsrA act: -2; PLCb3 inh: 13*; MsrA inh: 1; PLC-gamma1 inh: 6

What do the screens show for `CC(C)CNc1nc(=S)nc(N(C)C)[nH]1`?
MsrA act: 8.3*; PLCb3 inh: 4; MsrA inh: 1; PLC-gamma1 inh: 0; MsrA activ conf: 4.2*

Results for Cc1[nH]n(-c2ccccc2)c(=O)c1C(C[N+](=O)[O-])c1ccccc1Cl (stereo unspecified) ?
MsrA act: 1; PLCb3 inh: -2; MsrA inh: 0; PLC-gamma1 inh: 0

What do the screens show for `CCCc1cc(C(=O)Cc2ccc(F)cc2)c(O)cc1O`?
MsrA act: 22*; PLCb3 inh: -45; MsrA inh: 1; PLC-gamma1 inh: -37; MsrA activ conf: -2

What do the screens show for `COc1ccccc1OCc1ccc(C(=O)Nc2ccccc2)cc1`?
MsrA act: 12*; PLCb3 inh: -6; MsrA inh: 0; PLC-gamma1 inh: 5; MsrA activ conf: 1

How did COc1ccc(NC(=O)NC(C)c2ccccc2)cc1 (stereo unspecified) do in these assays?
MsrA act: 17*; PLCb3 inh: -4; MsrA inh: -1; PLC-gamma1 inh: -2; MsrA activ conf: -1

Results for Cc1ccc(Cn2nnc3c(=O)[nH]c(C4CCN(C(=O)Cc5cccs5)CC4)nc32)cc1 ?
MsrA act: 7.7*; PLCb3 inh: 4; MsrA inh: 0; PLC-gamma1 inh: 6; MsrA activ conf: 0

How did CCNC(=O)c1cc(S(=O)(=O)N(C)C)c(Cl)cc1Cl do in these assays?
MsrA act: -16; PLCb3 inh: 0; MsrA inh: 2; PLC-gamma1 inh: -1

What do the screens show for `Cc1cc(C)c2c(-n3cccc3)c(C(=O)NNS(=O)(=O)c3ccc(Br)cc3)sc2n1`?
MsrA act: 8.5*; PLCb3 inh: -9; MsrA inh: 1; PLC-gamma1 inh: -7; MsrA activ conf: -2

What do the screens show for `O=c1[nH]c(-c2ccccc2)cn1C1CCN(Cc2ccc(-c3nc4ccccc4nc3-c3ccccc3)cc2)CC1`?
PLCb3 inh: -87; MsrA inh: 1; PLC-gamma1 inh: -75

What do the screens show for `O=C(Nc1nnc([C@H]2C[C@H](O)[C@@H](CO)O2)s1)Nc1ccc(F)cc1F`?
MsrA act: 7.8*; PLCb3 inh: 5; MsrA inh: 0; PLC-gamma1 inh: -3; MsrA activ conf: -2

How did Cc1ccc(Nc2n[nH]c(=S)s2)c(C)c1 do in these assays?
MsrA act: 10*; PLCb3 inh: -3; MsrA inh: 1; PLC-gamma1 inh: 0; MsrA activ conf: 1

How did COC(=O)[C@@]12C[C@@H](CC(=O)NCc3cccc4ccccc34)C(=O)N(Cc3ccc4c(c3)OCO4)C1=CCC(C)(C)C2 do in these assays?
PLCb3 inh: -2; MsrA inh: 2; PLC-gamma1 inh: 2

Results for Cc1cnn(-c2cc(N/N=C/c3ccccc3)ncn2)c1 ?
MsrA act: -9

How did CCc1cc(C(=O)Cc2ccc(F)cc2)c(O)cc1O do in these assays?
MsrA act: -4; PLCb3 inh: -54; MsrA inh: 3; PLC-gamma1 inh: -32

How did O=C(N/N=C/c1ccc(Cl)cc1)c1ccc2c(c1)OCO2 do in these assays?
MsrA act: -9; PLCb3 inh: -6; MsrA inh: 1; PLC-gamma1 inh: 0

How did COc1cc(NC(=O)c2cnn3c(C)cc(C)nc23)cc(OC)c1OC do in these assays?
PLCb3 inh: 3; PLC-gamma1 inh: 2

Results for CCOC(=O)c1ccc(NC(=O)c2nc[nH]c2C(=O)N2CCN(C(=O)OC(C)(C)C)CC2)cc1 ?
PLCb3 inh: 3; MsrA inh: 0; PLC-gamma1 inh: 7

Results for COc1ccc(Cl)cc1NC(=O)CN(C)CC(=O)Nc1ccc(Br)cc1 ?
MsrA act: 8.9*; PLCb3 inh: 2; MsrA inh: 0; PLC-gamma1 inh: 3; MsrA activ conf: 1
